Out of some 5,500 compounds screened, about 2,000 (36%) were called active. Not shown: some 18% with an inconclusive outcome. No stated cut-off is given here; in the data, active means normalized growth mostly below about 0.91 (no sharp cut-off); inconclusive means no clear call, values can overlap the other calls; inactive means mostly above about 0.92. The list shows a part of the results.
Assay: chemical genetic growth profiling, strain panel (AID 1159580);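 further: tested at 20 µM; growth read once vehicle control cultures reached saturation at 30 °C; 1 = growth at the plate median or of vehicle wells; lower values mean less growth of the strain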
Settings: S. cerevisiae deletion strains, growth OD
[1] = locus YAL040C, strain CLN3, active compounds read low
[2] = locus YCL061C, strain MRC1 (second series), active compounds read low
[3] = locus YDR150W, strain NUM1, active compounds read low
[4] = locus YDR363W, strain ESC2, active compounds read low
[5] = locus YER002W, strain NOP16, active compounds read low
[6] = locus YGR078C, strain PAC10, active compounds read low
[7] = locus YNL175C, strain NOP13, active compounds read low
[8] = locus YNL197C, strain WHI3, active compounds read low
[9] = locus YNL224C, strain SQS1, active compounds read low
[10] = locus YOR083W, strain WHI5 (second series), active compounds read low
[11] = locus YGR229C, strain SMI1, active compounds read low
[12] = locus YJR075W, strain HOC1, active compounds read low
[13] = locus YPL241C, strain CIN2, active compounds read low
[14] = locus YNL153C, strain GIM3, active compounds read low
[15] = locus YBL105C, strain PKC1, active compounds read low
[16] = locus YBR135W, strain CKS1, active compounds read low
[17] = locus YBR136W, strain MEC1, active compounds read low
[18] = locus YBR160W, strain CDC28, active compounds read low
[19] = locus YDL017W, strain CDC7, active compounds read low
[20] = locus YDL028C, strain MPS1, active compounds read low
[21] = locus YDL108W, strain KIN28, active compounds read low
[22] = locus YDL214C, strain PRR2, active compounds read low
[23] = locus YDR052C, strain DBF4, active compounds read low
[24] = locus YDR226W, strain ADK1, active compounds read low
[25] = locus YDR477W, strain SNF1, active compounds read low
[26] = locus YER123W, strain YCK3, active compounds read low
[27] = locus YER133W, strain GLC7, active compounds read low
[28] = locus YFR003C, strain YPI1, active compounds read low
[29] = locus YFR019W, strain FAB1, active compounds read low
[30] = locus YFR028C, strain CDC14, active compounds read low
[31] = locus YGR040W, strain KSS1, active compounds read low
[32] = locus YGR052W, strain FMP48, active compounds read low
[33] = locus YGR092W, strain DBF2, active compounds read low
[34] = locus YHR030C, strain SLT2, active compounds read low
[35] = locus YHR079C, strain IRE1, active compounds read low
[36] = locus YHR082C, strain KSP1, active compounds read low
[37] = locus YHR205W, strain SCH9, active compounds read low
[38] = locus YIL147C, strain SLN1, active compounds read low
[39] = locus YJL095W, strain BCK1, active compounds read low
[40] = locus YJL128C, strain PBS2, active compounds read low
[41] = locus YJL157C, strain FAR1, active compounds read low
[42] = locus YJR016C, strain ILV3, active compounds read low
[43] = locus YJR066W, strain TOR1 (second series), active compounds read low
[44] = locus YJR066W, strain TOR1, active compounds read low
[45] = locus YKL048C, strain ELM1, active compounds read low
[46] = locus YKL067W, strain YNK1, active compounds read low
[47] = locus YKL101W, strain HSL1, active compounds read low
[48] = locus YKL203C, strain TOR2, active compounds read low
[49] = locus YLR113W, strain HOG1, active compounds read low
[50] = locus YLR133W, strain CKI1, active compounds read low
[51] = locus YLR403W, strain SFP1, active compounds read low
[52] = locus YML070W, strain DAK1, active compounds read low
[53] = locus YMR205C, strain PFK2 (second series), active compounds read low
[54] = locus YNL006W, strain LST8, active compounds read low
[55] = locus YNL020C, strain ARK1, active compounds read low
[56] = locus YNL183C, strain NPR1, active compounds read low
[57] = locus YNL207W, strain RIO2, active compounds read low
[58] = locus YNL307C, strain MCK1 (second series), active compounds read low
[59] = locus YOL136C, strain PFK27, active compounds read low
[60] = locus YOR061W, strain CKA2, active compounds read low
[61] = locus YOR119C, strain RIO1, active compounds read low
[62] = locus YOR231W, strain MKK1, active compounds read low
[63] = locus YPL031C, strain PHO85, active compounds read low
[64] = locus YPL153C, strain RAD53, active compounds read low
[65] = locus YPL204W, strain HRR25, active compounds read low
[66] = locus YPL209C, strain IPL1, active compounds read low
[67] = locus YPL256C, strain CLN2, active compounds read low
[68] = locus YPR106W, strain ISR1, active compounds read low
[69] = locus YPR111W, strain DBF20, active compounds read low
[70] = strain NNK1, active compounds read low

Measured: normalized growth

Ic1ccc(N2CCN(Cc3c[nH]c4ncccc34)CC2)cc1
active: [2] 0.919 | [3] 0.914 | [6] 0.851 | [10] 0.809
inactive: [1] 1 | [4] 0.956 | [5] 1.06 | locus YMR307W, strain GAS1, active compounds read low 1.01 | [7] 1.01 | [8] 1.01 | [9] 1.06

Clc1ccc(N2CCN(Cc3c[nH]c4ncccc34)CC2)cc1
inactive: [1] 1.08 | [2] 0.969 | [3] 0.965 | [4] 0.907 | [5] 0.968 | [6] 0.975 | [12] 0.929 | [7] 0.969 | [8] 0.974 | [9] 0.987 | [10] 0.925 | locus YPL055C, strain LGE1, active compounds read low 0.92 | [13] 0.992
active: [11] 0.748

OC1(c2ccc(Cl)cc2)CCN(Cc2c[nH]c3ccccc23)CC1
inactive: locus YAL013W, strain DEP1, active compounds read low 1.01 | [1] 1 | [2] 0.999 | [4] 0.974 | [5] 1.03 | [6] 1.02 | [11] 0.979 | [12] 1.01 | [14] 1 | [7] 1.02 | [8] 1.02 | [9] 1.03 | locus YNL322C, strain KRE1, active compounds read low 0.993 | [10] 1.01

COCc1nc2c([nH]1)c(=O)n(C)c(=O)n2CC(C)C
inactive: [1] 0.991 | [2] 1 | [3] 1 | [4] 0.997 | [5] 1.02 | [6] 1.01 | [11] 0.993 | [12] 0.994 | [14] 1.01 | [7] 0.999 | [8] 1.01 | [9] 1 | [10] 1.01 | [13] 1.01

Cc1ccc(Sc2c(Sc3ccc(C)cc3)c(=O)c2=O)cc1
inactive: locus YAR019C, strain CDC15, active compounds read low 0.898 | [15] 0.982 | [16] 0.961 | [17] 0.968 | [18] 0.958 | [19] 0.971 | [20] 0.961 | locus YDL101C, strain DUN1, active compounds read low 0.915 | [21] 0.964 | locus YDL132W, strain cdc53, active compounds read low 0.936 | [23] 0.974 | [24] 0.968 | locus YFL009W, strain cdc4, active compounds read low 0.946 | [28] 0.969 | [30] 0.958 | [38] 0.964 | [40] 0.949 | [42] 0.976 | locus YKL193C, strain SDS22, active compounds read low 0.948 | locus YMR001C, strain CDC5, active compounds read low 0.952 | locus YMR277W, strain FCP1, active compounds read low 0.882 | [54] 0.949 | locus YNL161W, strain CBK1, active compounds read low 0.966 | [57] 0.973 | locus YOR329C, strain SCD5, active compounds read low 0.978 | [66] 0.965 | locus YPR025C, strain CCL1, active compounds read low 0.957 | [68] 0.967 | [69] 0.952 | [70] 0.963 | strain TSCII, active compounds read low 0.914
active: [22] 0.184 | [25] 0.226 | [26] 0.14 | [27] 0.237 | [29] 0.128 | [31] 0.285 | [32] 0.228 | [33] 0.427 | [34] 0.132 | [35] 0.171 | [36] 0.155 | [37] 0.0561 | [39] 0.172 | [41] 0.168 | [43] 0.135 | [44] 0.129 | [45] 0.599 | [46] 0.287 | [47] 0.447 | [48] 0.551 | [49] 0.186 | [50] 0.267 | [51] 0.161 | [52] 0.135 | [53] 0.486 | [55] 0.319 | [56] 0.173 | [58] 0.267 | [59] 0.118 | [60] 0.427 | [61] 0.636 | [62] 0.224 | [63] 0.144 | [64] 0.178 | [65] 0.197 | [67] 0.172

O=c1c(Sc2ccc(Cl)cc2)c(Sc2ccc(Cl)cc2)c1=O
active: [22] 0.104 | [25] 0.136 | [26] 0.0987 | [27] 0.108 | [29] 0.091 | [31] 0.158 | [32] 0.135 | [33] 0.386 | [34] 0.128 | [35] 0.113 | [36] 0.128 | [37] 0.121 | [39] 0.128 | [41] 0.0972 | [43] 0.0937 | [44] 0.124 | [45] 0.6 | [46] 0.115 | [47] 0.39 | [48] 0.432 | [49] 0.175 | [50] 0.147 | [51] 0.154 | [52] 0.0995 | [53] 0.241 | [54] 0.45 | [55] 0.196 | [56] 0.114 | [58] 0.261 | [59] 0.0906 | [60] 0.266 | [61] 0.485 | [62] 0.142 | [63] 0.103 | [64] 0.104 | [65] 0.109 | [67] 0.154
inactive: [15] 0.984 | [16] 0.961 | [17] 0.978 | [18] 0.973 | [19] 0.985 | [20] 0.973 | [21] 0.967 | [23] 0.977 | [24] 0.971 | [28] 0.979 | [30] 0.968 | [38] 0.971 | [40] 0.971 | [42] 0.974 | [57] 0.973 | [66] 0.985 | [68] 0.978 | [69] 0.962 | [70] 0.98
